Assay [1] in a line: Nuclear factor erythroid 2-related factor 2/antioxidant responsive element (Nrf2/ARE) small molecule agonists: qHTS cell viability counter screen in human keratinocytes (AID 1919968; active means well fitted curve in the direction sought with a large enough effect in the repeat runs; an effect the other way counts as inactive or inconclusive; further: nearly all actives have a fitted effect of over 55% in size; further: potency means the concentration at half of the fitted maximal effect). The method, boiled down:
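In human HaCaT keratinocytes stably expressing an ARE-driven luciferase, compound exposure lasted 23 h at 37 C under 5% CO2. Viable cells are quantified with a protease-based fluorogenic reagent (CellTiter-Fluor) read 1 h after addition.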

The target in assay [2] is Gonadotropin-releasing hormone receptor (Homo sapiens) (UniProt P30968). Nature of the assay: Human gonadotropin-releasing hormone receptor (GnRHR) small molecule agonists, calcium flux assay in GnRHR-HEK293 cells (AID 1920063). Further: nearly all actives have a fitted effect of over 35% in size. Put shortly: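 Intracellular calcium rise is the read-out: engineered human GnRHR HEK293 cells, dye-loaded, are exposed to DMSO-dissolved compounds and fluorescence at Ex/Em 480/540 is tracked for 3 min.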
Chain of Gonadotropin-releasing hormone receptor (Homo sapiens) (P30968 whole entry, looked up): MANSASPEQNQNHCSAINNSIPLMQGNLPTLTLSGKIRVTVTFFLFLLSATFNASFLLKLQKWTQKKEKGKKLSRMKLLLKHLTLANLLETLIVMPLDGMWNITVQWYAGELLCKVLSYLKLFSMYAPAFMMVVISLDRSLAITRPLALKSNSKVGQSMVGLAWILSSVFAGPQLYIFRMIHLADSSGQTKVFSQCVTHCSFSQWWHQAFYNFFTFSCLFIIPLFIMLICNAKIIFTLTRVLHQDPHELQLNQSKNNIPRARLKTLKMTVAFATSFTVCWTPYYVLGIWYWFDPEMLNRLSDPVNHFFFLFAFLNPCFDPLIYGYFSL

The target of assay [3] is KiSS-1 receptor (Homo sapiens) (UniProt Q969F8). Nature of the assay: Human kisspeptin (KISS1R) small molecule agonists, calcium flux assay in KISS1R-HEK293 cells (AID 1920064; active means well fitted curve in the direction sought with a large enough effect in the repeat runs; an effect the other way counts as inactive or inconclusive). Put shortly:
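Concentration-response testing used 15 concentrations in triplicate on human KISS1R-expressing HEK293 cells. Calcium-dependent fluorescence (Ex/Em 480/540) was followed kinetically for 3 min after compound transfer.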

Assay [4] can be described thus: G protein-coupled receptor (GPCR) small molecule agonists, calcium flux assay: HEK293 wild type cell line counter screen (AID 1920065). The method, boiled down:
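Fluorescence intensity signals activation. After overnight (18 h) culture and a 1 h calcium dye load at 37 C, compounds are added by pin tool and the plate read at 480/540 nm for 3 min in 1 s steps.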

A short description of assay [5]: p53 small molecule agonists, cell-based qHTS assay with human liver microsomes (AID 1963577). The method, boiled down: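 Fluorescence of the beta-lactamase reporter in p53RE-bla cells, detected with LiveBLAzer substrate (2 h, room temperature, dark), served as the read-out after 16 h compound exposure at 37 C with human liver microsomes and NADPH, each 0.5 mg/mL final.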

A short description of assay [6]: p53 small molecule agonists, cell-based qHTS assay with rat liver microsomes (AID 1963578). The method, boiled down:
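Cells carrying a p53 response element–beta-lactamase reporter were plated and rested 5 h, then dosed with compound in DMSO plus rat liver microsomes and NADPH, each at 0.5 mg/mL final. After 16 h at 37 C, LiveBLAzer substrate was added for 2 h.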

The nature of assay [7]: p53 small molecule agonists, cell-based qHTS assay with human liver microsomes: qHTS cell viability counter screen (AID 1963579). Further: nearly all actives have a fitted effect of over 45% in size. Further: potency means the concentration at half of the fitted maximal effect. Put shortly:
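Cytotoxicity counter screen: p53RE-bla, 4,000 cells/well; 5 h settle, 37 C/5% CO2; cpd + HLM 0.5 mg/mL + NADPH 0.5 mg/mL (final); 16 h, 37 C; CellTiter-Glo, 30 min RT, luminescence.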

A short description of assay [8]: p53 small molecule agonists, cell-based qHTS assay: qHTS cell viability counter screen (AID 1963581). Further: nearly all actives have a fitted effect of over 45% in size. Put shortly: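 Luminescence from CellTiter-Glo, reflecting ATP content, serves as the cytotoxicity measure; it is taken after the 2 h reporter substrate step in HCT-116 p53RE-bla cells dosed for 16 h at 37 C.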
Assay [9] has as its target 5-hydroxytryptamine receptor 2A (Homo sapiens) (UniProt P28223). The assay can be described thus: 5-hydroxytryptamine receptor 2A (HTR2A) small molecule antagonists, cell-based qHTS assay (AID 1963586). Further: nearly all actives have a fitted effect of over 45% in size. The method, boiled down:
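CHO cells stably expressing human HTR2A were plated for 18 h at 37 C, then loaded with calcium dye for 1 h. Compounds were preincubated 5 min at room temperature before DOI (4 nM solution) was added. Kinetic fluorescence was read for 3 min.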

For assay [10] the target is unchanged. Nature of the assay: 5-hydroxytryptamine receptor 2A (HTR2A) small molecule agonists, cell-based qHTS assay (AID 1963587). Further: nearly all actives have a fitted effect of over 30% in size. The method, boiled down:
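Kinetic calcium-flux fluorescence (2 min, 1 sec intervals) after compound addition in agonist mode. HTR2A-CHO cells were cultured 18 h, then dye-loaded 1 h at 37 C.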

In assay [11] the target is Muscarinic acetylcholine receptor M1 (Homo sapiens) (UniProt P11229). The assay can be described thus: Cholinergic receptor muscarinic 1 (CHRM1) small molecule antagonists, cell-based qHTS assay (AID 1963588). Further: nearly all actives have a fitted effect of over 40% in size. Further: potency means the concentration at half of the fitted maximal effect. The method, boiled down: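 Compounds were tested at 15 concentrations in three independent runs. Dye-loaded CHRM1-CHO cells were exposed 5 min at room temperature before stimulation by acetylcholine added at 50nM. Intracellular calcium was read kinetically on FDSS for 3 min.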
Chain of Muscarinic acetylcholine receptor M1 (Homo sapiens) (P11229 whole entry, looked up): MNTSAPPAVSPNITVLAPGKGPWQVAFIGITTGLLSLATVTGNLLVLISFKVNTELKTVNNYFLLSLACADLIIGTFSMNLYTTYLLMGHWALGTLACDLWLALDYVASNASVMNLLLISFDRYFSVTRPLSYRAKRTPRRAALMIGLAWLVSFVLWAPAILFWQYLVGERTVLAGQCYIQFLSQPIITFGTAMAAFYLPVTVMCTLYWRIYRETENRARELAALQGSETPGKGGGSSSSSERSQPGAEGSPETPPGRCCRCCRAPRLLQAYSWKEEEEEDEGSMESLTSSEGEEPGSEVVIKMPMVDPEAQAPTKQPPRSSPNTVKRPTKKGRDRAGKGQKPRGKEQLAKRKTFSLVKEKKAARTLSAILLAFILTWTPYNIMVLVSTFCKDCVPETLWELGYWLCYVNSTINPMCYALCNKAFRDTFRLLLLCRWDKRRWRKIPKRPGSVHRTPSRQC

The target is the same in assay [12]. The assay can be described thus: Cholinergic receptor muscarinic 1 (CHRM1) small molecule agonists, cell-based qHTS assay (AID 1963589). Further: nearly all actives have a fitted effect of over 35% in size. Put shortly:
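Fluorescent calcium dye reports M1 activation in stably transfected CHO cells. Compounds, 15 concentrations, added after 1 h dye loading at 37 C; kinetic reading at 1 sec intervals.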

Assay [13] concerns the target D(2) dopamine receptor (Homo sapiens) (UniProt P14416). Nature of the assay: Dopamine D2 receptor (DRD2) small molecule agonists, cell-based qHTS assay (AID 1963594). Further: nearly all actives have a fitted effect of over 35% in size. The method, boiled down:
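cAMP accumulation in DRD2-HEK293 cells measured by HTRF after 1 h detection; compounds added 10 min before NKH477 (200nM […]) forskolin-analogue stimulation, 30 min at room temperature, with Ro20-1724 present at 0.1 mM final.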

For assay [14], the target named is Beta-2 adrenergic receptor (Homo sapiens) (UniProt P07550). The assay can be described thus: Adrenergic beta2 receptor (ADRB2) small molecule antagonists, cell-based qHTS assay (AID 1963592). Further: series mostly up to about 92 µM; nearly all actives have a fitted effect of over 50% in size. The method, boiled down:
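Assay format: CHO-ADRB2 cells, 18-20hr seeding at 37C/5% CO2, then compound plus 1nM isoproterenol agonist mix for 0.5hr RT. Homogeneous time-resolved fluorescence cAMP detection after 1hr, expressed as 665/615 nm ratio.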

The target is the same in assay [15]. The assay can be described thus: Adrenergic beta2 receptor (ADRB2) small molecule agonists, cell-based qHTS assay (AID 1963593).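 Further: CHO cells stably overexpressing human ADRB2.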 The method, boiled down: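 CHO cells stably over-expressing ADRB2 were plated overnight at 37C, then dosed with compounds plus a stimulation mix containing 100uM IBMX and 25uM Ro-20-1724 for 0.5hr at room temperature. cAMP was measured by HTRF competition, 1hr.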

The target of assay [16] is D(2) dopamine receptor (Homo sapiens) (UniProt P14416). The assay can be described thus: Dopamine D2 receptor (DRD2) small molecule antagonists, cell-based qHTS assay (AID 1963595; active means well fitted inhibition curve with a large enough effect in the signal ratio in the repeat runs, with a control signal flat; the % refers to the signal ratio; further: potency means the concentration at half of the fitted maximal effect). Put shortly:
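Stable D2 receptor HEK293 line, 24 h after seeding. Compound preincubated 10 min, then quinpirole (12 nM) with forskolin analogue NKH477 (200 nM), 30 min, room temperature. Detection by time-resolved FRET of cAMP.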

A short description of assay [17]: p53 small molecule agonists, cell-based qHTS assay (AID 1963582; active means well fitted activation curve with a large enough effect in the signal ratio in the repeat runs, not every such curve was filed as active; the % refers to the signal ratio). The method, boiled down:
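After plating, p53RE-bla cells sat 5 h in the incubator; compounds or DMSO vehicle were pinned in; a 16 h incubation at 37 C followed; FRET substrate was added and, 2 h later at RT, fluorescence was measured.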

The nature of assay [18]: cAMP Responsive Elements (CRE) small molecule agonists, cell-based qHTS assay (AID 1963590). Put shortly:
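Compound exposure lasted 3 h at 37 C/5% CO2 in CRE-bla HEK 293T cells grown in assay medium with 10% dialyzed FBS and 25 mM HEPES. Reporter signal came from LiveBLAzer B/G FRET substrate, 2 h, room temperature.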

Assay [19] in a line: cAMP Responsive Elements (CRE) small molecule antagonists, cell-based qHTS assay (AID 1963591; active means well fitted inhibition curve with a large enough effect in the signal ratio in the repeat runs, not every such curve was filed as active; the % refers to the signal ratio). Put shortly: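 Stimulation used NKH477 at a final 0.25 uM for 3 h in compound-treated CRE-bla HEK293T cells, seeded 18 h beforehand. Reporter activity was measured with LiveBLAzer B/G FRET substrate after 2 h at room temperature.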
A short description of assay [20]: p53 small molecule agonists, cell-based qHTS assay with rat liver microsomes: qHTS cell viability counter screen (AID 1963580). Further: nearly all actives have a fitted effect of over 45% in size. Put shortly:
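Rat liver microsome (0.5 mg/mL final) and NADPH (0.5 mg/mL final) co-incubation with compounds for 16 h at 37 C on HCT-116 p53RE-bla cells; cytotoxicity taken from intracellular ATP luminescence.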

The text below walks through data of PubChem BioAssay (Tox21).

Structures are written as SMILES. Values without a mark were called inactive. Results filed as inconclusive are left out. The source made the active and inactive calls. Unless noted, the call rests on the fitted dose curve.
On the % scale 0 is the no-effect control and ±100 the full control effect.

Chain of D(2) dopamine receptor (Homo sapiens) (P14416 whole entry, looked up): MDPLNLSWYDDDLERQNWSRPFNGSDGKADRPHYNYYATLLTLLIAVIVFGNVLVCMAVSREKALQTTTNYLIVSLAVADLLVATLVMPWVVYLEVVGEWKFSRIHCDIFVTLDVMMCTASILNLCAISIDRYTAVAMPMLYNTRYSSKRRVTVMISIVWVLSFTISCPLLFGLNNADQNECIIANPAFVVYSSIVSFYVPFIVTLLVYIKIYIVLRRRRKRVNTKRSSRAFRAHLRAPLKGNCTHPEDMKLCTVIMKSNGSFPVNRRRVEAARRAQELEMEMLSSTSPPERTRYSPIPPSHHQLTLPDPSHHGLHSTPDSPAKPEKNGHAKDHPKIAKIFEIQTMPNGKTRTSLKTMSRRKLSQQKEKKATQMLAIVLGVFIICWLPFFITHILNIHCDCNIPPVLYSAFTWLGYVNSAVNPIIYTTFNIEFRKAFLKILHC
Chain of 5-hydroxytryptamine receptor 2A (Homo sapiens) (P28223 whole entry, looked up): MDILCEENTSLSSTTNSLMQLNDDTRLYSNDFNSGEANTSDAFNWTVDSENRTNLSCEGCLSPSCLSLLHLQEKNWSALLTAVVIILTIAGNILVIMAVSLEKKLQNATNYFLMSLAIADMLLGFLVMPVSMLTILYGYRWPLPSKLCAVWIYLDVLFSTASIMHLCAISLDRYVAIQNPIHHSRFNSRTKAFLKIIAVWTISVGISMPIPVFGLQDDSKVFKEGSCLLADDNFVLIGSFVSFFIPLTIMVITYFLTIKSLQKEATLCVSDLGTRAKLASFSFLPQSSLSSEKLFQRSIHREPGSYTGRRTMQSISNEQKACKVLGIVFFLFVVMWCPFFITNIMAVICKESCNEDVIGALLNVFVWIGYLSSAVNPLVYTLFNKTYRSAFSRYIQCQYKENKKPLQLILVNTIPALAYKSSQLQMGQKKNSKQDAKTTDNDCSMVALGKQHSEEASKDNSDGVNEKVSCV
Chain of KiSS-1 receptor (Homo sapiens) (Q969F8 whole entry, looked up): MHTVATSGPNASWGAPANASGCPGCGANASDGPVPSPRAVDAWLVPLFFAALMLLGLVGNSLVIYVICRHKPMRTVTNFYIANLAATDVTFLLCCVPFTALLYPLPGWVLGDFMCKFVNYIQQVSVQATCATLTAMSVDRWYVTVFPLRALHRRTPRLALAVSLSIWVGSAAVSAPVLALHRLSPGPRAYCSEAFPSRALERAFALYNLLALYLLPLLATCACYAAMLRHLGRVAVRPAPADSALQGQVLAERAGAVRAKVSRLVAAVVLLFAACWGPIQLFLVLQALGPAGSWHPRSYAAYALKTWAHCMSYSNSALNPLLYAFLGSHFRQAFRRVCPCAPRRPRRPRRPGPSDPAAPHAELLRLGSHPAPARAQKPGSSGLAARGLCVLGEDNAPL
Chain of Beta-2 adrenergic receptor (Homo sapiens) (P07550 whole entry, looked up): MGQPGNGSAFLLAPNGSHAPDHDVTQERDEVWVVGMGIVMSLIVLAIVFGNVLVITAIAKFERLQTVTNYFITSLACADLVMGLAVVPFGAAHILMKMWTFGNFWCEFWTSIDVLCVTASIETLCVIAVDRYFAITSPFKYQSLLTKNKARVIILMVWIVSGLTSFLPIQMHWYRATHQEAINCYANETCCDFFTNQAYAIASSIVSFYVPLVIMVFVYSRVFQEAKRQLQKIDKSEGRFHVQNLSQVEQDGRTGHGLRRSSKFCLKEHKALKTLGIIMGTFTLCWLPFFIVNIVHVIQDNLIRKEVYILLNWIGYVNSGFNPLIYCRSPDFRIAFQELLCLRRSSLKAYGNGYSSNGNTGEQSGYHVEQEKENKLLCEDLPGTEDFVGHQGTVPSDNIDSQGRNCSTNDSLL

For the compound `O=C1c2ccccc2C(=O)N1CCc1noc(-c2ccc(CN3CCCCCC3)s2)n1`, the Potency result in assay [1], in [2], in assay [3], in [4], in assay [5] and in assay [6] was “inactive” each time. In addition, the Potency entry in [7], in [8], in assay [9], in assay [10], in assay [12] and in assay [13] was “inactive” in each case. The Potency in assay [11] is 0.273 µM (active).
Consider `COc1cc(C(=O)NC2CCN(C)CC2)ccc1Nc1ncc2c(n1)N(C1CCCC1)CC(F)(F)C(=O)N2C`, for which the Potency was 28.1 µM (active) in assay [1], 16.7 µM (active) in [7] and 49.9 µM (active) in [16]. Moreover, the Potency entry in assay [2], in assay [3], in assay [4], in assay [5], in assay [6] and in [9] was “inactive” each time. Besides, the Potency entry in assay [10], in [14], in [15] and in assay [13] was “inactive” throughout.
For `c1ccc(-c2nc3ccccc3[nH]2)cc1`, the Potency result in [1], in [2], in [3], in assay [4], in assay [5] and in assay [6] was “inactive” throughout. Further, the Potency entry in assay [7], in assay [17], in assay [9], in assay [10], in [11] and in [12] was “inactive” each time. For the same compound, the Potency result in [18], in assay [19], in [14], in assay [13] and in [16] was “inactive” in each case.
Regarding `O=C(C(=O)c1ccc(Br)cc1)c1ccc(Br)cc1`, the activity change, negative = cytotoxicity was -1.93% [at 19 µM] in assay [1], -13.3% [at 13.5 µM] in [7] and -2.62% [at 13.5 µM] in assay [8]. The activity change in [2] was 0.0439% [at 11.8 µM, stronger effect = higher value]. The activation in assay [3] is 0.431% [at 15.8 µM]; in assay [4] it was -0.382% [at 11.8 µM]; in assay [5], -9.98% [at 13.5 µM]; in [6], -6.75% [at 13.6 µM]; in assay [10] it was 2.38% [at 15.9 µM]; in assay [12], -0.452% [at 15.8 µM]. Also, the activation in assay [18] was -0.367% [at 19 µM]; in [13] it was -0.026% [at 19 µM]. The results for the activity, negative = inhibition in [9] and in assay [11] were 10.2% [at 12.7 µM] and 5.04% [at 12.6 µM], respectively. Further, in assay [19], the activity change, negative = inhibition was -9.38% [at 18.9 µM].
Consider `CCN(CC)CCNC(=O)c1c(C)[nH]c(/C=C2\C(=O)Nc3ccc(F)cc32)c1C`, for which the Potency in [1] was 29.8 µM (active). Also, the Potency result in [2], in assay [3], in assay [4], in [5], in assay [6] and in [7] was “inactive” throughout. For the same compound, the Potency entry in assay [8], in [17], in [10], in assay [12], in assay [18] and in [19] was “inactive” each time.
As to `NCCN1CCOCC1`, the Potency entry in assay [1], in assay [2], in assay [3], in assay [4], in [5] and in [6] was “inactive” throughout. Besides, the Potency result in [20], in assay [8], in assay [17], in [9], in assay [10] and in [12] was “inactive” each time. Also, the Potency result in assay [19], in [14] and in assay [13] was “inactive” throughout.
As to `CCOc1ccc(NC(C)=O)cc1N`, the Potency entry in assay [1], in [2], in [3], in assay [4], in [5] and in assay [6] was “inactive” each time. Moreover, the Potency result in assay [20], in assay [8], in assay [17], in [10], in assay [12] and in assay [18] was “inactive” throughout. The Potency entry in assay [19], in assay [14], in assay [13] and in [16] was “inactive” in each case.
Turning to `CCc1ccc(C)cc1`, the Potency result in assay [1], in [2], in [3], in assay [4], in assay [5] and in assay [6] was “inactive” throughout. Besides, the Potency result in assay [7], in assay [17], in [9], in [10], in assay [11] and in assay [12] was “inactive” in each case. In addition, the Potency entry in [18], in [19], in assay [13] and in assay [16] was “inactive” in each case.
